# From PubChem
# Not all results are given here.
# aSyn UTR act: Activators working through SNCA 5'UTR binding (MLPCN) | alpha-synuclein 5'UTR reporter, activators screen | activity score, % (tested at 7.5 µM), hits read low | 300,000 compounds, 7.1% hits | AID 1814; in the data active = activity score below about -60%
# Starred values were filed as active, the others as inactive.
SMILES,aSyn UTR act
CSc1nc2ccc3nc(NC(=O)c4cccs4)sc3c2s1,-370*
Cc1ccccc1C(=O)Nc1ccc(Br)c(C)n1,-113*
O=C(CNc1ccc2c(c1)OCO2)N/N=C\c1cn(Cc2ccccc2)c2ccccc12,81
C=CCn1c(SCC(N)=O)nc2scc(-c3ccc(C)o3)c2c1=O,-84*
O=C(c1ccc(COc2ccc(Cl)cc2Cl)o1)N1CCCC1,-63*
N#Cc1cc2c(nc1SCC(N)=O)CCCCC2,-77*
COc1ccc(-c2nnc(SCc3ccccc3F)o2)cc1,-163*
O=C(Nc1cccs1)Nc1ccccc1Cl,-71*
C[C@@H]1OC(Nc2ccc(N=Nc3ccccc3)cc2)[C@H](O)[C@H](O)[C@H]1O (some centres not stated),-88*
Cc1c(C(N)=O)sc2nc(-c3ccccc3)cn12,-105*
CC1CCN(C(=O)CSc2nc3ccccc3[nH]2)CC1,-105*
CC(C)CNc1nc(N)c([N+](=O)[O-])c(NCc2ccccc2)n1,77
O=C(Nc1nc(-c2ccccn2)cs1)C1CCCC1,-97*
O=C(CSc1cn(Cc2ccccc2)c2ccccc12)Nc1nccs1,-168*
COc1ccc(Cn2c(C3CC3)nc3ccc(NC(=O)c4ccco4)cc3c2=O)cc1,-152*
CNc1cnn(-c2ccc(C)cc2)c(=O)c1Cl,-86*
CCN(CC)CCNc1nc2cc(OC)c(OC)cc2c2nc(-c3ccccc3)nn12,-73*
CCCCn1nnc(NC(=O)c2cc3ccccc3o2)n1,-137*
COc1ccc(NC(=O)c2sccc2C)c([N+](=O)[O-])c1,-184*
O=C(Nc1cccc(-c2ccc(N3CCOCC3)nn2)c1)c1ccc(Cl)cc1,-86*
Cc1cccc(CN2C(=O)/C(=C\c3ccc(C(=O)NCCCN4CCN(C)CC4)cc3)Oc3ccccc32)c1,95
C=CCn1c(C)nc2c(sc3nc4c(cc32)COC(C)(C)C4)c1=O,-130*
CCCCCOc1ccc(NC(=O)C(=O)NCCCn2ccnc2)cc1,63
CCOc1cccc(C(=O)Nc2ccc(N3CCCC3)cc2)c1,-66*
COc1ccc(C(C)NCCC(c2ccc(OC(C)C)cc2)c2ccccc2OC)cc1 (configuration not stated),93
SMILES,aSyn UTR act
COc1ccc(C(=O)n2c(N)nc3ccccc32)cc1OC,-177*
O=C(Cc1ccccc1)NNc1ccc2ccccc2c1,-101*
Cc1ccc(O)c(CNc2cnc3ccccc3c2)c1,-100*
CSc1ccccc1C(=O)Nc1ccc2c(c1)OCCO2,-65*
O=C(c1ccccc1)N1CCSc2sccc2C1=O,97
O=[N+]([O-])c1ccc(O)c(/C=N/Nc2ccc(Cl)nn2)c1,100
O=C(/C=C/NNC(=O)c1ccc(Cl)cc1)c1ccccc1,-77*
Cc1cc(C)c2cc(CN(CCO)C(=O)Nc3ccc(Cl)cc3)c(=O)[nH]c2c1,53
Cc1ccc(NC(=O)c2cncc(Br)c2)c(O)c1,-196*
COc1cccc(C(=O)NNC(=S)NC2CCCCC2)c1,-64*
Cc1cc(=O)n2nc(-c3ccc(C(F)(F)F)cc3)sc2n1,-149*
O=C(NC1CCCCCCC1)NC1CCCCC1,-127*
Cc1nc(-c2ccc(NC(=O)c3ccccc3C)cc2)cs1,-123*
O=C(Nc1ccc2c(c1)CCC2)Nc1ccccc1Cl,-110*
Cc1cc(NC(=O)c2ccc(F)cc2)no1,-79*
COc1ccc(NC(=O)CSc2ccccn2)cc1,-79*
Cc1ccc(C(=O)NCCc2ccccc2)cc1,71
O=C(Nc1nc(-c2cc(Cl)sc2Cl)cs1)c1ccccc1,-85*
CS(=O)(=O)c1ccccc1COC(=O)Nc1ccc(Cl)cc1,-70*
CCc1ccccc1NC(=S)N=Nc1c(O)n(C)c2ccc(S(=O)(=O)N3CCOCC3)cc12,80
Cc1nc2nc(NC(=O)c3ccco3)nn2c(C)c1Cl,-95*
CC(=O)NC(c1cccc([N+](=O)[O-])c1)c1ccc2cccnc2c1O (configuration not stated),123
Oc1ccc(C2=NNC(=NCc3ccc4c(c3)OCO4)SC2)c(O)c1,-87*
Cn1ccsc1=NC(=O)c1ccc(CS(C)(=O)=O)cc1,-66*
O=C(Nc1nccs1)c1ccc(Br)o1,-102*
SMILES,aSyn UTR act
Cc1ccc(-c2nn3c(C)nnc3s2)cc1N,-79*
O=[N+]([O-])c1ccc(/C=C2\CCC(C3=CCCC3)=C2N2CCOCC2)cc1,-74*
O=C(COc1ccc(F)cc1Br)N1CCc2ccccc21,-86*
Cc1cccc(-c2nc(N)nc(N)n2)c1,-74*
COC(=O)c1cccc(NC(=O)NC(=O)c2ccccc2Cl)c1,95
CCOC(=O)C1C(=O)C=C(Nc2ccccc2F)CC1c1ccccc1 (configuration not stated),-114*
COc1cccc2c1C(=O)c1c(O)c3c(c(O)c1C2=O)C[C@@](O)(C(=O)CO)C[C@@H]3O[C@H]1C[C@H](N)[C@@H](O)[C@H](C)O1,109
CCCC(=O)NC(c1ccccc1OC)c1ccc2cccnc2c1O (configuration not stated),124
CN(C)S(=O)(=O)c1cccc(C(=O)Nc2cc(Cl)ccc2O)c1,-87*
COc1ccc2cc(-c3[nH]ncc3CN3C[C@@H]4CCC[C@H]3C4)ccc2c1,-78*
COCCC1CCCCN1C(=O)c1ccc2nc(Cc3ccccc3F)oc2c1 (configuration not stated),-131*
O=C(NNC(=O)c1ccc(O)cc1O)c1ccc(Cl)cc1,-72*
Cc1c(CCC(=O)N[C@@H](C)C(=O)O)c(=O)oc2cc3oc4c(c3cc12)CCCC4,71
O=C(NC(=S)NNC(=O)c1cnccn1)c1ccc(Cl)cc1,61
Brc1ccc(-c2nc(N/N=C/c3cccnc3)c3ccccc3n2)cc1,-92*
S=C(NCc1ccco1)Nc1cc(-c2ccccc2)[nH]n1,-68*
CN(c1ccc(O)cc1)c1nc(O)c(C2=c3ccccc3=NC2=O)s1,-155*
COc1cccc2cc(CC(=O)c3ccc(C)cc3C)c(=O)oc12,-185*
Cc1ccccc1NC(=O)CSC1=C(C#N)C(c2ccsc2)CC(=O)N1 (configuration not stated),-84*
N#CC1=C(N)OC2=C(CCc3ccccc32)C1c1ccccc1 (configuration not stated),70
O=C(CNc1ccccc1)N/N=C/c1c(O)ccc2ccccc12,69
COc1ccc2c(C)cc(SCC(=O)Nc3nsc(-c4ccc(C)cc4)n3)nc2c1,-82*
O=[N+]([O-])c1cc(/C=N\Nc2ccccn2)ccc1Cl,-91*
CC(=O)N(C1=C(Cl)C(=O)c2ccccc2C1=O)C1CCCCC1,58
COc1ccc(NC(=O)c2cnn(-c3ccccc3)c2C)cc1,-62*
SMILES,aSyn UTR act
C/C(=N\NC(=O)c1cccc(N/N=C(\C)c2ccco2)c1)c1ccco1,-81*
Cc1cccc(-n2c(C)cc(C(=O)NC3CCCCC3)c2C)c1,-76*
Cc1ccc(NC(=O)c2[nH]cnc2C(=O)NN)cc1,-65*
C/C(=N\Nc1ncc(Cl)cc1Cl)c1ccc2c(c1)OCO2,-79*
COc1ccc(-c2c(-c3cc(OC)c(OC)c(OC)c3)noc2C)cn1,76
Cc1cnc(NC(=O)CSc2ccccc2)s1,-108*
COc1ccc(C(=O)NCCS(=O)(=O)NCCc2ccccc2)cc1,-72*
CC(C)/C=N/Nc1nc(-c2ccc(Br)cc2)cs1,-141*
Cc1csc2ncnc(N3CCN(C(=S)Nc4ccc(C(F)(F)F)cc4)CC3)c12,56
O=C(NCc1cccs1)c1ccc(N2CCCCC2)nc1,-131*
C/C(=N\Nc1ccccc1[N+](=O)[O-])c1ccc(N2CCOCC2)cc1,-82*
CCc1ccccc1NC(=S)N1N=CCC1c1ccccc1 (configuration not stated),-71*
COc1ccc(Cc2nc(-c3cccc(C)c3)no2)cc1,-102*
